Reference: the supplement of paper PMC13380429

System: Vero E6 infected with SARS-CoV-2
Assay: inhibition of SARS-CoV-2 cytopathic effect; higher = more antiviral protection, active = above 15
Conditions: 48 h

Measured: inhibition of SARS-CoV-2 cytopathic effect

CC(C)(C)OC(=O)c1ncn2c1[C@@H]1CCCN1C(=O)c1c(Br)cccc1-2 [bretazenil]
inactive: 1 nM -1.38% | 8.33 nM -4.36% | 100 nM -1.99% | 833.33 nM -3.96% | 10000 nM -1.07%

CN(C)CCC=C1c2ccccc2C=Cc2ccccc21 [cyclobenzaprine]
inactive: 1 nM 0.3% | 8.33 nM 6.56% | 100 nM 3.92% | 833.33 nM -1.83% | 10000 nM -6.67%

C[C@@H](CN(C)C)CN1c2ccccc2Sc2ccccc21 (racemic) [alimemazine]
inactive: 1 nM -2.63% | 8.33 nM -3.15% | 100 nM -1.76% | 833.33 nM -0.79% | 10000 nM -0.47%

CCCCc1nc(Cl)c(C(=O)O)n1Cc1ccc(-c2ccccc2-c2nn[nH]n2)cc1 [carboxylosartan]
inactive: 1 nM 1.07% | 8.33 nM 1.82% | 100 nM 1.92% | 833.33 nM 0.51% | 10000 nM 0.68%

COC(=O)CC[C@@H]1N=C(c2ccccn2)c2cc(Br)ccc2-n2c(C)cnc21 [remimazolam]
inactive: 1 nM 0.83% | 8.33 nM 1.12% | 100 nM 2.32% | 833.33 nM 0.51% | 10000 nM -1.57%

CC(=O)N[C@H]1[C@@H](O)[C@H](O)[C@@H](CO)O[C@@H]1O [N-acetylmannosamine]
inactive: 1 nM 0.48% | 8.33 nM -0.18% | 100 nM -0.61% | 833.33 nM -1.2% | 10000 nM 1.32%

CN(C)c1nc(N)c(C(=O)Nc2cccnc2)nc1Cl
inactive: 1 nM 1.28% | 8.33 nM 4.72% | 100 nM -0.62% | 833.33 nM 4.15% | 10000 nM 0.82%

COCC[n+]1c2c(n(Cc3cnccn3)c1C)C(=O)c1ccccc1C2=O
inactive: 1 nM 0.33% | 8.33 nM 4.83% | 100 nM 2.74% | 833.33 nM -2.2% | 10000 nM -9.2%

COC(=O)N[C@H](C(=O)N1CC2(CC2)C[C@H]1c1nc(-c2ccc3c(c2)C(F)(F)c2cc(-c4ccc5[nH]c([C@@H]6[C@H]7CC[C@H](C7)N6C(=O)[C@@H](NC(=O)OC)C(C)C)nc5c4)ccc2-3)c[nH]1)C(C)C [ledipasvir]
inactive: 1 nM -1% | 8.33 nM 1.14% | 100 nM -1.6% | 833.33 nM -5.39% | 10000 nM -5.41%

Cc1cc(/C=C/c2ccc3cc(N(C)C)ccc3[n+]2C)c(C)n1-c1ccccc1 [pyrvinium-pamoate]
inactive: 1 nM -1.06% | 8.33 nM -0.84% | 100 nM -3.02% | 833.33 nM -2.46% | 10000 nM -13.7%

Nc1ncnc2c1ncn2CCOCP(=O)(O)O [adefovir]
inactive: 1 nM 6.28% | 8.33 nM 4.07% | 100 nM 2.27% | 833.33 nM 0.75% | 10000 nM 2.85%

O=C1c2c(O)cc(O)cc2O[C@H](c2cc(O)c(O)c(O)c2)[C@H]1O [dihydromyricetin]
inactive: 1 nM 2.39% | 8.33 nM 3.54% | 100 nM 1.66% | 833.33 nM 1.69% | 10000 nM -1.52%

O=C(NCCO)c1cc(C(=O)NCCO)cc(C(=O)NCCO)c1
inactive: 1 nM -0.77% | 8.33 nM -1.01% | 100 nM -1.2% | 833.33 nM -1.25% | 10000 nM 0.61%

CC(C)NC[C@@H](O)COc1ccccc1-n1cccc1 (racemic) [isamoltane]
inactive: 1 nM 1.05% | 8.33 nM -0.83% | 100 nM 1.76% | 833.33 nM 1.65% | 10000 nM -0.73%

CNC(=O)c1cc(Oc2ccc(NC(=O)Nc3cc(C(C)(C)C)nn3-c3ccc4ncccc4c3)c(F)c2)ccn1 [rebastinib]
inactive: 1 nM -1.46% | 8.33 nM 0.18% | 100 nM 1.77% | 833.33 nM 5.75% | 10000 nM 8.96%

O=C(Nc1ccccc1Br)N[C@@H]1CCN(c2ccc(C(F)(F)F)cn2)C1
inactive: 1 nM 3.02% | 8.33 nM 3.06% | 100 nM 1.72% | 833.33 nM 3.42% | 10000 nM 1.82%

C#CC[C@H](c1nc2cc(Cl)ccc2c(=O)n1Nc1ccccc1)N(CCCN)C(=O)c1cccc(Cl)c1F
inactive: 1 nM -0.8% | 8.33 nM -0.99% | 100 nM 0.22% | 833.33 nM 1.38% | 10000 nM -9.07%

Cc1cc(O)ccc1Cl [chlorocresol]
inactive: 1 nM -0.46% | 8.33 nM 2.29% | 100 nM 1.47% | 833.33 nM 1.63% | 10000 nM 1.88%

Cc1cccc(C(C)c2c[nH]cn2)c1C (stereo not given) [medetomidine]
inactive: 1 nM 0.12% | 8.33 nM -1.31% | 100 nM -1.87% | 833.33 nM -1.95% | 10000 nM -1.68%

Oc1ccc(OC2CCCCO2)cc1 (stereo not given) [deoxyarbutin]
inactive: 1 nM -1.9% | 8.33 nM -1.93% | 100 nM -0.6% | 833.33 nM 0.9% | 10000 nM -0.71%

O=C(O)c1ccccc1NCCc1ccccc1 [tromaril]
inactive: 1 nM -2.04% | 8.33 nM 0.78% | 100 nM 1.18% | 833.33 nM 1.39% | 10000 nM 1.35%

FC(F)(F)C(F)(F)C(F)(F)N(C(F)(F)C(F)(F)C(F)(F)F)C(F)(F)C(F)(F)C(F)(F)F [perfluamine]
inactive: 1 nM -4.49% | 8.33 nM -1.58% | 100 nM -5.22% | 833.33 nM -3.78% | 10000 nM -1.62%

CN(c1ncccc1CNc1nc(Nc2ccc3c(c2)CC(=O)N3)ncc1C(F)(F)F)S(C)(=O)=O
inactive: 1 nM 0.16% | 8.33 nM 0.22% | 100 nM -1.3% | 833.33 nM -2.48% | 10000 nM -3.05%

Cc1ccc([N+](=O)[O-])cc1S(=O)(=O)N(C)/N=C/c1cnc2ccc(Br)cn12
inactive: 1 nM 0.29% | 8.33 nM -0.13% | 100 nM -5.92% | 833.33 nM -16.5% | 10000 nM -5.86%

CCC(=O)N[C@@H]1Cc2ccccc2[C@H](c2ccccc2)C1
inactive: 1 nM 1.13% | 8.33 nM 2.8% | 100 nM 2.79% | 833.33 nM 3.72% | 10000 nM 2.13%

Cn1cnc(N)c2ncnc1-2 [3-methyladenine]
inactive: 1 nM -3.13% | 8.33 nM -1.71% | 100 nM -2.68% | 833.33 nM -0.52% | 10000 nM -1.76%

Cc1c(O)cccc1C(=O)N[C@@H](CSc1ccccc1)[C@H](O)CN1C[C@H]2CCCC[C@H]2C[C@H]1C(=O)NC(C)(C)C [nelfinavir]
inactive: 1 nM -4.7% | 8.33 nM -3.72% | 100 nM -1.32% | 833.33 nM 3.72%
active: 10000 nM 43.2%

O=C(O)c1ccc2nc(-c3cc(Cl)cc(Cl)c3)oc2c1 [tafamidis-meglumine]
inactive: 1 nM -0.14% | 8.33 nM -0.38% | 100 nM -1.04% | 833.33 nM 1.34% | 10000 nM 0.08%

CC(=O)Nc1c(I)cc(I)c(C(=O)O)c1I [acetriazoic-acid]
inactive: 1 nM -0.01% | 8.33 nM 0.54% | 100 nM -0.88% | 833.33 nM 0.14% | 10000 nM -0.46%

Oc1c(Cl)cc(Cl)c2cccnc12 [chloroxine]
inactive: 1 nM 2.69% | 8.33 nM 2.44% | 100 nM 1.43% | 833.33 nM -0.59% | 10000 nM -0.15%

CCCCCCCCC(=O)N[C@H](CN1CCCC1)[C@H](O)c1ccc2c(c1)OCCO2
inactive: 1 nM 3.01% | 8.33 nM 0.25% | 100 nM 2.54% | 833.33 nM 1.06% | 10000 nM 9.9%

O=C(OC(C(F)(F)F)C(F)(F)F)N1CCC(C(O)(c2ccc3c(c2)OCO3)c2ccc3c(c2)OCO3)CC1
inactive: 1 nM -1.87% | 8.33 nM 0.04% | 100 nM -0.31% | 833.33 nM -1.03% | 10000 nM 0.49%

c1cc2c3c(c1)c1c(n3CCNC2)CCCC1
inactive: 1 nM -1.27% | 8.33 nM -0.02% | 100 nM 0.6% | 833.33 nM 0.21% | 10000 nM -0.08%

COc1ccc2[nH]c([S+]([O-])Cc3ncc(C)c(OC)c3C)nc2n1 (stereo not given) [tenatoprazole]
inactive: 1 nM -9.92% | 8.33 nM -12.8% | 100 nM -7.87% | 833.33 nM -11.3% | 10000 nM 2.26%

CNC(=O)[C@H]1O[C@@H](n2cnc3c(NCc4cccc(I)c4)nc(Cl)nc32)[C@H](O)[C@@H]1O
inactive: 1 nM 2.28% | 8.33 nM 3.03% | 100 nM 4.18% | 833.33 nM 2.83% | 10000 nM 0.99%

CC#CCOC(=O)c1c(C)nc2sc3c(c2c1N)CCC(O)C3 (stereo not given)
inactive: 1 nM 1.8% | 8.33 nM 0.47% | 100 nM 3.12% | 833.33 nM -0.32% | 10000 nM 0.73%

CCCCN(Cc1ccc(C(=O)NO)cc1)C(=O)Nc1ccccc1 [nexturastat-A]
inactive: 1 nM 0.96% | 8.33 nM 0.67% | 100 nM -0.8% | 833.33 nM -3.85% | 10000 nM -13.9%

N[C@@H]1[C@H]2CN(c3nc4c(cc3F)c(=O)c(C(=O)O)cn4-c3ccc(F)cc3F)C[C@@H]12 [trovafloxacin]
inactive: 1 nM -8.03% | 8.33 nM -6.09% | 100 nM -4.83% | 833.33 nM -0.82% | 10000 nM -1.33%

COCCOC(=O)C1=C(C)NC(C)=C(C(=O)OC(C)C)C1c1cccc([N+](=O)[O-])c1 (stereo not given) [nimodipine]
inactive: 1 nM -2.49% | 8.33 nM -0.07% | 100 nM -1% | 833.33 nM 1.52% | 10000 nM 1.16%
